Screening results (PubChem BioAssay)
CBFb-RUNX1 inh – qHTS Assay for Compounds Blocking the Interaction Between CBF-beta and RUNX1 for the Treatment of Acute Myeloid Leukemia; Runt-related transcription factor 1 (Homo sapiens) + Core-binding factor subunit beta …; AlphaScreen CBFb-His/RUNX1-biotin binding, biochemical; Potency, µM (highest dose often 59.8 µM), inactives show at the highest dose activity, negative = inhibition, usual class: inhibitors; 230,000 tested, under 10 active; AID 1477, 2009; further: % of control where 0% means no effect
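CBFb-His/RUNX1-biotin, 30 nM each, preincubated 20 min RT; compound 15 min RT; Ni + streptavidin beads 50 ng each, 90 min RT; AlphaScreen read.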
ALDH1A1 inh – qHTS Assay for Inhibitors of Aldehyde Dehydrogenase 1 (ALDH1A1). Purified ALDH1A1, NADH fluorescence, propionaldehyde substrate. Aldehyde dehydrogenase 1A1 (Homo sapiens), P00352. Potency, µM (titrated, usually from 75.3 µM), inactives show top-dose activity, negative = inhibition, most hits filed as inhibitors. hit rate 7.3% among 220,000; active means well fitted inhibition curve with a large enough effect, not every such curve was filed as active; inconclusive means small, poorly fitted or top-dose-only effect, or another doubt; inactive means no such curve, though single readings can be large or run the other way;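 further: potency means the concentration at half of the fitted maximal effect; plate controls were no enzyme wells and a reference inhibitor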
Target sequence (P00352 whole entry, looked up): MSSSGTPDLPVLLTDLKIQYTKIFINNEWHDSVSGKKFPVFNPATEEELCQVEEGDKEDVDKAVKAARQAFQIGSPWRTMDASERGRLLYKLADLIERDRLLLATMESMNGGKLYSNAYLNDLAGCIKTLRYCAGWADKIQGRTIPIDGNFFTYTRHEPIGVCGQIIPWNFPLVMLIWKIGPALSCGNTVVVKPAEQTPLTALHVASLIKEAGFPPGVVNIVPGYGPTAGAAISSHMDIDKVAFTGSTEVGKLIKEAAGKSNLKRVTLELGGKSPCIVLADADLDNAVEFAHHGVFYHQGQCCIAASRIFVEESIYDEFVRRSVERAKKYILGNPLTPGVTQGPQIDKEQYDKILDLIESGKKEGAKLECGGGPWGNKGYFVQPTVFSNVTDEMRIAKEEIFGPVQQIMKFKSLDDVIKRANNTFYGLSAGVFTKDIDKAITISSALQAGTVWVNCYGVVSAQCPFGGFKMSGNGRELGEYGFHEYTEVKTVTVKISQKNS
PNC inhibitor – High Content Assay for Compounds that inhibit the Assembly of the Perinucleolar Compartment; PC3M PTB-GFP, PNC prevalence imaging, 16 h; stronger effect = lower value; activity change (PNC), negative = inhibition, % at 10 µM; hit rate 3.1% among 140,000; AID 2417, 2010;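 active means readout at or below -70, meaning at least 70% loss of cells showing the perinucleolar compartment, a nuclear body marking cancer cells; inconclusive means readout between -30 and a set limit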;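 further: plate controls were DMSO wells for no effect and camptothecin positive control wells for full effect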
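PC3M cells stably expressing PTB-GFP, 750–1000 cells/well, treated 16 h at 37 °C with compound (23 nl of library stock), in duplicate. After paraformaldehyde fixation and Hoechst stain, imaged at 20x; PNC prevalence scored by image analysis.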
HTT aggregate – qHTS Multiplex Assay to Identify Dual Action Probes in a Cell Model of Huntington: Aggregate Formation (GFP); AID 1688, 2009; Potency, µM (series often up to 46.1 µM), inactives show top-dose activity change, negative = inhibition, actives largely listed as inhibitors; hit rate 1.1% among 220,000; PC12 HttQ103-GFP aggregates, Acumen cytometry, 40 h; further: potency means the concentration at half of the fitted maximal effect; on the % scale 0 is the no-effect control and ±100 the full control effect; nearly all actives have a fitted effect of over 60% in size
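Read-out: GFP aggregate count by laser scanning cytometer (488 nm excitation, 500-530 nm emission, 1–25 µm objects >6 SD above background). Cells: PC12, inducible HTTex1-Q103-GFP, 100 nM tebufenozide; compounds titrated.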
HTT ATP protect – qHTS Multiplex Assay to Identify Dual Action Probes in a Cell Model of Huntington: Cytoprotection (ATP). PC12 HTT-Q103 induced, cytoprotection, ATP luminescence, 40 h. Potency, µM (highest dose often 56.4 µM), without a hit: cytoprotection (ATP increase), usual class: activators. hit rate 0.14% among 230,000. AID 1471, 2008; further: potency means the concentration at half of the fitted maximal effect; % of control where 0% means no effect; nearly all actives have a fitted effect of over 45% in size
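Readout: ATPlite luminescence (ATP level). Model: stable PC12, inducible Htt exon1 Q103-GFP. Inducer: tebufenozide, 100 nM final. Compounds: dose series. No G418 in medium.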
HPGD block – qHTS Assay for Inhibitors of HPGD (15-Hydroxyprostaglandin Dehydrogenase); 15-hydroxyprostaglandin dehydrogenase [NAD(+)] (Homo sapiens), P15428; purified HPGD, NADH fluorescence kinetic, PGE2 substrate; Potency, µM, inactives show top-dose activity change, negative = inhibition, most hits filed as inhibitors; hit rate 4.3% among 150,000; AID 894, 2007; active means well fitted inhibition curve with a large enough effect, not every such curve was filed as active; inconclusive means small, poorly fitted or top-dose-only effect, or another doubt; inactive means no such curve, though single readings can be large or run the other way; further: potency means the concentration at half of the fitted maximal effect; on the % scale 0 is the no-effect control and ±100 the full control effect
Target sequence (P15428 whole entry, looked up): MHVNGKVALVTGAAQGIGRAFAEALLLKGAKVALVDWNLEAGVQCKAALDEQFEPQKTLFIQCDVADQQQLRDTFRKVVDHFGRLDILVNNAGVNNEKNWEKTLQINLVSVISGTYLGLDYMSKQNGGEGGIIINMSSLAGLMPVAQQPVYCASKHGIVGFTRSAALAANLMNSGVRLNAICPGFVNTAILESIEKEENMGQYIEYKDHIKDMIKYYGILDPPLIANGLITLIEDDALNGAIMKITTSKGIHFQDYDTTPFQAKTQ
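NADH formation kinetics: reaction with 30 uM PGE2 and 1 mM NAD+ (final), 20 nM enzyme, Tris-HCl pH 8 with Tween 20, after 15 min compound preincubation at room temperature. Fluorescence change, last versus first of five reads.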
An asterisk follows results filed as active; [ ] = dose if it differs, or a comment. Shown are actives, neighbours in structure and some others; about 11% of the full set was active somewhere. Unless noted, the call rests on the fitted dose curve; in most records, active means well fitted curve in the direction sought with a large enough effect; inconclusive means small, poorly fitted or top-dose-only effect, or another doubt; inactive means no such curve, though single readings can be large; an effect the other way counts as inactive or inconclusive.

For CC1CCc2c(sc(N)c2C(=O)OC(C)C)C1 (configuration not stated) the results were CBFb-RUNX1 inh -5.5%, ALDH1A1 inh 11.2µM*, PNC inhibitor 2.4, HTT aggregate 0.2%, HTT ATP protect 13.6% and HPGD block 28.2µM*.
c1ccc(-n2nnnc2SCCCSc2nc3ccccc3s2)cc1 was read as CBFb-RUNX1 inh inconclusive, ALDH1A1 inh 1.26µM*, PNC inhibitor -13.7, HTT aggregate -26.6%, HTT ATP protect -5.8%[10 µM] and HPGD block 11.2µM*.
COc1ccccc1NC(=O)CSc1c2c(nc3ccccc13)CCC2 was read as CBFb-RUNX1 inh -0.6%, ALDH1A1 inh 3.2%, PNC inhibitor -16.3, HTT aggregate 35.5µM*, HTT ATP protect -5.1%[10 µM] and HPGD block -25.6%.
For COc1ccc(CN2C(=O)CSC2c2ccncc2)cc1 (configuration not stated) the results were CBFb-RUNX1 inh 7.3%, ALDH1A1 inh 3.8%, HTT aggregate -19.4%[9.22 µM] and HTT ATP protect -8.7%[10 µM].
`CCc1nc(C)ccc1OCC(=O)N1CCc2c([nH]c3ccccc23)C1c1ccccn1` (configuration not stated) gave CBFb-RUNX1 inh -1.0%, ALDH1A1 inh 0.1%, HTT aggregate -10.8%[9.22 µM] and HTT ATP protect 37.7%[10 µM].
Screening CCCCCCCCc1nc(=S)[nH][nH]1 returned CBFb-RUNX1 inh 6.3%, ALDH1A1 inh 12.6µM*, PNC inhibitor -6.4, HTT aggregate -13.5%, HTT ATP protect 0.7%[10 µM] and HPGD block 15.8µM*.
`Cc1cccc(CNc2ccnc(-c3ccccc3C(F)(F)F)n2)c1` gave ALDH1A1 inh 7.3% and HTT ATP protect -17.2%.
Screening CCCCCCSc1nnc2[nH]c(=O)cc(N)n12 returned CBFb-RUNX1 inh -0.1%, ALDH1A1 inh 2.8%, PNC inhibitor 12.6, HTT aggregate -1.7% and HPGD block 11.2µM*.
`Nc1c(Cl)ncnc1N/N=C/c1cccc(O)c1` gave CBFb-RUNX1 inh 7.4%, HTT aggregate -9.9%[9.22 µM] and HTT ATP protect -10.1%[10 µM].
`O=[N+]([O-])c1cc([N+](=O)[O-])c2n[nH]c(-c3ccccc3)c2c1` gave CBFb-RUNX1 inh inconclusive, ALDH1A1 inh 4.7%, HTT aggregate 9.3% and HTT ATP protect -14.6%.
Screening O=C(NC(NC(=S)Nc1ccc(Cl)cc1Cl)C(Cl)(Cl)Cl)c1cccc([N+](=O)[O-])c1 (configuration not stated) returned CBFb-RUNX1 inh -25.0%, ALDH1A1 inh 17.8µM*, PNC inhibitor 106.2, HTT aggregate inconclusive, HTT ATP protect -83.7% and HPGD block -13.8%.
O=C(O)c1ccccc1-c1nc2ccccc2n1-c1ccccc1 was read as CBFb-RUNX1 inh -2.2%, ALDH1A1 inh -0.3%, PNC inhibitor -109.0*, HTT aggregate 7.5% and HPGD block 3.3%.
Screening COc1ccc(-n2nc(C(=O)NCC(=O)N3CCN(c4ccccn4)CC3)c3ccccc3c2=O)cc1 returned CBFb-RUNX1 inh -5.6%, ALDH1A1 inh 28.2µM*, PNC inhibitor -4.7, HTT aggregate 4.7%, HTT ATP protect -59.3% and HPGD block inconclusive.
Screening O=C(N[C@@]1(C(=O)O)C[C@@H]1c1ccccc1)c1ccccc1 returned ALDH1A1 inh 6.1%[13.5 µM], HTT ATP protect -10.6%[10 µM] and HPGD block -1.6%.
For O=C(NCCCO)c1ccc(CSc2nc3ccccc3[nH]2)cc1 the results were CBFb-RUNX1 inh -2.3%, ALDH1A1 inh -10.8%, HTT aggregate 8.8%[9.22 µM] and HTT ATP protect 14.9%[10 µM].
`COC(=O)N[C@@H](c1cccc(F)c1)C(C(C)=O)C(=O)OC` (some centres not stated) gave CBFb-RUNX1 inh 0.6%, ALDH1A1 inh -1.0%, HTT ATP protect -36.0% and HPGD block -8.7%.
Screening O=C(O)CC1(CC(=O)Nc2ccc(F)c(Cl)c2)CCCCC1 returned CBFb-RUNX1 inh -4.0%, ALDH1A1 inh 3.98µM*, HTT aggregate -7.2%[9.22 µM] and HTT ATP protect 9.6%[10 µM].
`CC(=O)c1cccc(NC(=O)C2CC(=O)N(Cc3ccccc3)C2)c1` (configuration not stated) gave CBFb-RUNX1 inh -1.2%, ALDH1A1 inh -5.9%, PNC inhibitor 2.2, HTT aggregate -9.3%, HTT ATP protect 1.7% and HPGD block 1.5%.
For COc1cc2c(cc1OC)CN(C(=O)c1ccco1)CC2 the results were CBFb-RUNX1 inh -5.6%, ALDH1A1 inh 14.1µM*, HTT aggregate -27.5% and HTT ATP protect -0.5%.
Screening O=C(CCC(=O)N1CCN(S(=O)(=O)c2ccc3ccccc3c2)CC1)Nc1cc(Cl)cc(Cl)c1 returned CBFb-RUNX1 inh 2.8%, ALDH1A1 inh -7.4% and HTT aggregate -8.2%.
Screening O=C(CSC1=NC(=O)C(c2ccccc2)C(=O)N1)Nc1ccccc1Cl (configuration not stated) returned CBFb-RUNX1 inh 4.5%, ALDH1A1 inh 20µM*, PNC inhibitor inconclusive, HTT aggregate -6.0%, HTT ATP protect 6.2% and HPGD block -8.9%.
Screening O=C1NC(=S)/C(=C\c2ccc(-c3ccccc3Cl)o2)S1 returned CBFb-RUNX1 inh inconclusive, ALDH1A1 inh inconclusive, PNC inhibitor 15.5, HTT aggregate inconclusive, HTT ATP protect -19.6%[10 µM] and HPGD block 15.8µM*.
